Most compounds without a hit are left out; they make up all but 1.8% or so of the library.
Vif-A3F inh – Vif-A3F binding inhibition; HeLa A3F-eYFP + Vif (tagged APOBEC3F with the HIV-1 protein that degrades it), YFP fluorescence increase; AID 602313; 390,000 compounds, 0.2% hits; Potency, µM (top dose mostly 46.1 µM); also: nearly all actives have a fitted effect of over 65% in size
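HeLa cells stably expressing A3F-eYFP plus Vif, plated and incubated overnight at 37 deg C, then exposed to compounds overnight at 37 deg C. Blocked degradation read as raised yellow fluorescence (Ex 488/Em 500-530).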
TrxR1 substrate – is turned over as a substrate by rat TrxR1; O89049; purified TrxR1 substrate turnover, NADPH consumption readout; Potency, µM (doses to about 114 µM); 390,000 compounds, 0.01% hits; also: nearly all actives have a fitted effect of over 50% in size
Target sequence (O89049 whole entry, looked up): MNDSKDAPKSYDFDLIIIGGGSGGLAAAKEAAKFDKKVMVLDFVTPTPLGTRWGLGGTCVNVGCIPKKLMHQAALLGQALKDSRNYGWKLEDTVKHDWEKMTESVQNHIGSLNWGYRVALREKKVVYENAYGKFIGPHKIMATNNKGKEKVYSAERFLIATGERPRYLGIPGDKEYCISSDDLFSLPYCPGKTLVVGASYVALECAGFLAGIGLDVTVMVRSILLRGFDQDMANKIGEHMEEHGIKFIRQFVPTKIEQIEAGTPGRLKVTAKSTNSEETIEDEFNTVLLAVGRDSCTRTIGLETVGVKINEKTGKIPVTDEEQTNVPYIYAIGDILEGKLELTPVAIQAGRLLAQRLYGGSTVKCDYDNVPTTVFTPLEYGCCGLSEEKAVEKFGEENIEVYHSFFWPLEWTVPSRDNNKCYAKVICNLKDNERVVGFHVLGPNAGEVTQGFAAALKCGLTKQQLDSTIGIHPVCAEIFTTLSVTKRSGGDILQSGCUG
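Rat TrxR1, dispensed at 90 nM, was prereduced with 400 uM NADPH (final) for 5 min at ~22 deg C, then incubated with compound 15 min before 400 uM selenite. A first-read NADPH fluorescence drop versus no-compound background flagged substrates.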
rTrxR1 inhibitor – inhibitors of rat thioredoxin reductase 1. AID 588453. recombinant rTrxR1, NADPH fluorescence consumption, selenite substrate. O89049. 390,000 compounds, 1% hits. Potency, µM (top dose mostly 114 µM), hits mostly inhibitors; also: nearly all actives have a fitted effect of over 65% in size
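Rat TrxR1 (90 nM in the dispensed reagent) was pre-reduced with 400 uM NADPH for 5 min at room temperature, then incubated with compound for 15 min. After 400 uM selenite was added, NADPH fluorescence (Ex 340/Em 450 nm) was followed for 8 min.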
VDR inh – blocks the human vitamin D receptor | VDR-SRC2-3 peptide fluorescence polarization, 2 h | 400,000 compounds, 0.93% hits | Potency, µM, usual class: inhibitors
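The screen uses fluorescence polarization to detect compounds that interfere with recruitment of the SRC2-3 coactivator peptide to VDR; plates are read after 2 h at room temperature.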
Vif-A3G inh – Vif-A3G binding inhibition; AID 602310; 410,000 compounds, 0.076% hits; Potency, µM (top dose mostly 46.1 µM), hits mostly inhibitors; HeLa A3G-eYFP + Vif (tagged APOBEC3G with the HIV-1 protein that degrades it), YFP fluorescence, overnight; Q9HC16; also: nearly all actives have a fitted effect of over 60% in size
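HeLa cells stably expressing Vif and C-terminally eYFP-tagged A3G, seeded overnight at 37 deg C, then exposed to compound by pintool overnight at 37 deg C. Rise in yellow fluorescence (Ex 488/Em 500-530, Acumen) marks blocked Vif-driven A3G degradation.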
Hits are given with their value; ! = not active in a repeat; [ ] = another dose, or the depositor's remark. Calls follow the shape of the dose curve; as a rule, active = well fitted curve in the direction sought with a large enough effect; inconclusive = small, poorly fitted or top-dose-only effect, or another doubt; inactive = no such curve, though single readings can be large; an effect the other way counts as inactive or inconclusive.

Screening Cc1ccc(S(=O)(=O)/C=C/C#N)cc1 returned TrxR1 substrate inactive, rTrxR1 inhibitor 0.947µM and VDR inh 11.2µM.
CC(=O)c1cccc(OCc2cc(C(=O)N(C)C(C)c3ccccn3)no2)c1 (centres undefined) was read as Vif-A3F inh inactive, TrxR1 substrate inactive, rTrxR1 inhibitor 50µM, VDR inh inactive and Vif-A3G inh inactive.
CC(=O)c1ccc(C2CC34CNS(=O)(=O)C3CC2O4)cc1 (centres undefined) was read as TrxR1 substrate inactive, rTrxR1 inhibitor 28µM, VDR inh inactive and Vif-A3G inh inactive.
`Cc1nn(-c2ccc(F)cc2)c(Cl)c1C(=O)NCC1CCCO1` (centres undefined) gave Vif-A3F inh inactive, TrxR1 substrate inactive, rTrxR1 inhibitor inactive, VDR inh 89.1µM and Vif-A3G inh inactive.
Cc1cccc(NC(=S)NC(=O)/C=C/c2ccco2)n1 was read as Vif-A3F inh inactive, TrxR1 substrate inactive, rTrxR1 inhibitor inactive, VDR inh inactive and Vif-A3G inh inconclusive.
C/C=C1\COC(C(=O)NCc2ccccc2)(C(F)(F)F)C=C1C=C1CCCCC1 (centres undefined) was read as Vif-A3F inh inactive, TrxR1 substrate inactive, rTrxR1 inhibitor 1µM, VDR inh 79µM! and Vif-A3G inh inactive.
`CCc1ccc(NS(=O)(=O)c2ccc(-c3cc(C)no3)cc2)cc1` gave Vif-A3F inh inactive, TrxR1 substrate inactive, rTrxR1 inhibitor inactive, VDR inh inactive and Vif-A3G inh inactive.
`O=C(O)Cc1c[nH]c2ccccc12` gave Vif-A3F inh inactive, TrxR1 substrate inactive, rTrxR1 inhibitor inactive, VDR inh inactive and Vif-A3G inh inactive.
For COc1ccc(N(C(=O)CCl)C(C(=O)NCCc2ccccc2)c2cccs2)cc1Cl (centres undefined) the results were Vif-A3F inh inactive, TrxR1 substrate inactive, rTrxR1 inhibitor 14µM, VDR inh inconclusive and Vif-A3G inh inconclusive.
`Cc1ccc(NC(=O)NCc2c(-n3cccc3)sc3c2CCCC3)c(Cl)c1` gave Vif-A3F inh inactive, TrxR1 substrate inactive, rTrxR1 inhibitor inactive, VDR inh inactive and Vif-A3G inh inactive.
`Cc1[nH]ccc(=O)c1Cc1c(Cl)cccc1Cl` gave Vif-A3F inh inactive, TrxR1 substrate inactive, rTrxR1 inhibitor inactive, VDR inh inactive and Vif-A3G inh inactive.
`CCOC(=O)NC1(NC2CCCCC2)Oc2ccccc2O1` gave Vif-A3F inh inactive, TrxR1 substrate inactive, rTrxR1 inhibitor 32µM, VDR inh inactive and Vif-A3G inh inactive.
Cc1cc(SCC(=O)c2cccs2)nc2ccccc12 was read as Vif-A3F inh 11.2µM, TrxR1 substrate inactive, rTrxR1 inhibitor inactive, VDR inh inactive and Vif-A3G inh inconclusive.
Screening COc1ccc(-c2nc3cnc(OC)nc3n(CCc3ccccc3)c2=O)cc1 returned VDR inh inactive.
`CN(C)c1ccc(/C=C/c2cccc[n+]2[O-])cc1` gave Vif-A3F inh inconclusive, TrxR1 substrate inactive, rTrxR1 inhibitor inactive, VDR inh inactive and Vif-A3G inh inactive.
`CC(=O)OCC1=C(C(=O)OC(C)(C)C)N2C(=O)[C@@H](NC(=O)Cc3ccccc3)[C@H]2SC1` gave Vif-A3F inh inconclusive, TrxR1 substrate inactive, rTrxR1 inhibitor 6.3µM, VDR inh inconclusive and Vif-A3G inh inactive.
`CN(C)CCCNc1nccc(N2CCN(C)CC2)n1` gave TrxR1 substrate inactive, rTrxR1 inhibitor inactive and Vif-A3G inh inactive.
`O=C(/C=C/c1ccco1)NC(=S)Nc1cc(-c2nc3ccccc3s2)ccc1Cl` gave Vif-A3F inh inactive, TrxR1 substrate inactive, rTrxR1 inhibitor 50µM, VDR inh inconclusive and Vif-A3G inh inactive.
Screening Cc1cc(N2CCCC2)nc2ccc(NC(=S)NCCCOC(C)C)cc12 returned Vif-A3F inh inactive, TrxR1 substrate inactive, rTrxR1 inhibitor 44.7µM, VDR inh inactive and Vif-A3G inh inactive.
`CCOC(=O)CCCC(=O)N1CCN(/[N+]([O-])=N/Oc2ccc([N+](=O)[O-])cc2[N+](=O)[O-])CC1` gave TrxR1 substrate inactive, rTrxR1 inhibitor 15.8µM and Vif-A3G inh inactive.
Screening CCCCC1C2C(=O)N(c3ccccc3)C(=O)C2ON1c1ccccc1 (centres undefined) returned Vif-A3F inh inactive, TrxR1 substrate inactive, rTrxR1 inhibitor inactive, VDR inh inactive and Vif-A3G inh inactive.
Screening Oc1c(I)cc(I)c2cccnc12 returned Vif-A3F inh inactive, TrxR1 substrate inactive, rTrxR1 inhibitor inactive, VDR inh 35.5µM! and Vif-A3G inh inactive.
For Cc1ccc(S(=O)(=O)N2CCN(c3nc(-n4cccn4)nc4ccccc34)CC2)cc1 the results were TrxR1 substrate inactive and rTrxR1 inhibitor inactive.
Screening CC1CCc2c(sc3nnn(CC(=O)Nc4ccccc4Cl)c(=O)c23)C1 (centres undefined) returned Vif-A3F inh inactive, TrxR1 substrate inactive, rTrxR1 inhibitor inactive, VDR inh inactive and Vif-A3G inh inactive.
For COc1ccc(-c2nnc3ccc(SC(C)C)nn23)cc1OC the results were TrxR1 substrate inactive, rTrxR1 inhibitor inactive, VDR inh inactive and Vif-A3G inh inactive.
For O=c1c(-c2cccs2)nc2cnc(N3CCNCC3)nc2n1Cc1cccs1 the results were VDR inh inactive.
For O=c1cc(-c2ccccc2Cl)oc2cc(O)cc(O)c12 the results were Vif-A3F inh inactive, TrxR1 substrate inactive, rTrxR1 inhibitor inactive, VDR inh inactive and Vif-A3G inh inactive.
Screening Cc1ccc(NC(=O)c2sc(=S)n(-c3cc(C)ccc3F)c2N)cc1 returned Vif-A3F inh inactive, TrxR1 substrate inactive[11.4 µM], rTrxR1 inhibitor inactive[11.4 µM], VDR inh 89µM and Vif-A3G inh inactive.
Screening COc1cc(/C=N/N=C2/SCC(=O)N2c2ccc(O)cc2)ccc1O returned Vif-A3F inh inactive, TrxR1 substrate inactive, rTrxR1 inhibitor inactive, VDR inh 17.8µM and Vif-A3G inh inactive.
